# An excerpt weighted towards active compounds, which were near 2.5% of everything screened.
# Cruzain inh Det: inhibitors of Trypanosoma cruzi cruzain with detergent; purified cruzain, Z-FR-AMC fluorescence, 0.01% Triton; Potency, µM, for inactives: max response, negative = inhibition, most hits filed as inhibitors; 0.43% of 200,000 active;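 also: plate controls were neutral wells for no effect and buffer without enzyme for full effect; nearly all actives have a fitted effect of over 40% in size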
# Target sequence (P25779 123-467 limits assumed): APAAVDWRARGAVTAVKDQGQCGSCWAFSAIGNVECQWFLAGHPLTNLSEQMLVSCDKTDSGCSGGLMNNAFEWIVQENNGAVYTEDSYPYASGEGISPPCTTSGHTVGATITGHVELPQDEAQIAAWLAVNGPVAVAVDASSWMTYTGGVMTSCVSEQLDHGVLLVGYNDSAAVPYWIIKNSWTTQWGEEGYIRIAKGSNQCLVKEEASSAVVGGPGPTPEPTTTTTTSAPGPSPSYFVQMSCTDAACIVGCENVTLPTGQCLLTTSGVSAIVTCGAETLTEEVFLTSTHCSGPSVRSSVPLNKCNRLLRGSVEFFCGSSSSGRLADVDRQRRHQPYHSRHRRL
#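 Compounds were screened in titration against cruzain (1.5 nM) with 0.01% Triton X-100 to counter colloidal aggregation. Activity was the AMC fluorescence increase over 60 s after adding 2 uM Z-FR-AMC at pH 5.5.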
# Cruzain noTriton: blocks cruzain activity in detergent-free assay; Potency, µM, for inactives: max response, negative = inhibition, hits mostly inhibitors; AID 1476; purified cruzain, Z-FR-AMC fluorescence, no detergent; 2.3% of 200,000 active;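 also: plate controls were enzyme without inhibitor for no effect and buffer without enzyme for full effect; nearly all actives have a fitted effect of over 40% in size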
#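 Purified cruzain at 1.5 nM, pre-incubated 15 min with compound at room temperature in 100 mM sodium acetate pH 5.5, 5 mM DTT, 0.00005% Triton X-100. Reaction started with 2 uM Z-FR-AMC; AMC fluorescence increase over 60 s gives rate.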
# * hit, by the source's call; ? = inconclusive. Calls follow the shape of the dose curve; as a rule, active = well fitted curve in the direction sought with a large enough effect; inconclusive = small, poorly fitted or top-dose-only effect, or another doubt; inactive = no such curve, though single readings can be large; an effect the other way counts as inactive or inconclusive. Potency is read from the fitted curve at half-maximal effect.
SMILES,Cruzain inh Det,Cruzain noTriton
COc1cccc(NC(=O)N2CCN3CCCCC3C2)c1 (configuration not stated),1%,7%
CC(C)[C@@H]1NC(=O)c2cc([N+](=O)[O-])cc(I)c2NCC[C@@H](C(N)=O)NC(=O)[C@H](CO)NC1=O,-11%,?
O=C(Cc1ccc(Cl)cc1)Nc1ccccc1Sc1ccccc1,-8%,-17%
Cc1nn(Cc2ccc(Cl)cc2)c(C)c1NC(=O)CSc1nc2c(c(C(F)(F)F)n1)CCc1ccccc1-2,4%,?
O=C(c1cccs1)[C@@H]1[C@@H]2C(=O)N(Cc3ccc4c(c3)OCO4)C(=O)[C@@H]2C2c3ccccc3C=CN21 (some centres not stated),-2%,25µM*
COc1ccc(/C=N/c2c(-c3ccc(OC)cc3)nc3n2CCS3)cc1,-8%,?
CCn1cc(C(=O)NCCCOC)c(=O)c2cc(S(=O)(=O)N3CCc4ccccc4C3)ccc21,-2%,1%
CCOc1ccc(-n2c(SCC(=O)Nc3ccc(OC)cc3)nc3c(c2=O)SCC3)cc1,-1%,-5%
Cc1cc2nc(-c3ccc(SCC(=O)N4CCc5ccccc54)nc3)[nH]c2cc1C,-2%,16µM*
CC(C)c1ccccc1NC(=O)COc1ccc2c(=O)c(Oc3ccc4ccccc4c3)coc2c1,-3%,32µM*
Cc1nn(-c2nc3ccccc3s2)c(N)c1-c1ccccc1,-1%,?
CCOC(=O)c1c(NC(=S)Nc2cccc(C)c2)sc2c1CC(C)(C)SC2,-9%,20µM*
COc1cccc(CN(Cc2ccco2)c2cnc(S(C)(=O)=O)nc2C(=O)Nc2cccc(Cl)c2C)c1,-3%,?
COC(=O)c1ccc(Oc2nc3c(c(=O)n(C)c(=O)n3C)n2Cc2ccc(Cl)c(Cl)c2)cc1,0%,10%
CC(C)c1ccc(C2c3c(-c4ccccc4O)n[nH]c3C(=O)N2CCc2ccccc2)cc1 (configuration not stated),-4%,20µM*
CC12C=C(/C=C/CCc3ccco3)C(C)(C1)[C@H](CCc1ccco1)CC2=O (some centres not stated),-2%,-11%
COc1cc(OC)c2c(-c3cccc(-c4ccc(C(C)=O)cc4)c3)cc(=O)oc2c1,4%,?
CSCCC(NC(=O)OC(C)(C)C)C(=O)NC(CC(C)C)C(N)=O (configuration not stated),-1%,-2%
Cc1cc2c(cc1C)NC(CC(=O)Nc1cccc(C)c1C)C(=O)N2 (configuration not stated),-1%,5%
Cc1ccc(C(=O)NN2C(=O)/C(=C/c3cccn3C)SC2=S)cc1,-9%,?
CC(Oc1ccccc1)C(=O)Nc1c(C(=O)Nc2cccc(F)c2)oc2ccccc12 (configuration not stated),-3%,-27%
O=C(Nc1ccc(F)c(F)c1)C1CCCN1S(=O)(=O)c1cccc2nsnc12 (configuration not stated),-1%,-2%
Cc1ccc(-c2csc(NC(=O)c3ccc(S(=O)(=O)N4CCc5ccccc54)cc3)n2)cc1,1%,5µM*
Cc1ccc(-n2nc(C(=O)Nc3ccc(F)cc3Cl)c(=O)n(C)c2=O)cc1,-1%,-3%
CCc1ccc(-n2nc3ccc(NC(=O)c4ccc5c(c4)OCO5)cc3n2)cc1,-1%,10µM*
SMILES,Cruzain inh Det,Cruzain noTriton
CC(NC(=O)COC(=O)CCc1ccc(S(=O)(=O)N2CCOCC2)cc1)C1CC2CCC1C2 (configuration not stated),-4%,?
Cc1ccc(OCCSCc2nc3ccccc3[nH]2)cc1,-20%,-9%
COc1ccccc1NC(=O)CSc1nc2ccccc2cc1Cc1ccccc1,1%,20µM*
Cc1occc1C(=O)N/N=C/C1=C(N2CCOCC2)C(=C\c2ccc(Cl)cc2Cl)/CC1,-5%,25µM*
COC(=O)c1ccc(-c2nc3cc(Cl)c(N)cc3s2)cc1,6%,7.9µM*
Cc1noc2ncc(C(=O)c3cc(F)ccc3O)cc12,1%,-5%
Cc1nn(Cc2ccccc2)c(C)c1NC(=O)c1cc(C(C)C)on1,-2%,4%
CCCCCC(=O)N(c1ccc(OCC)cc1)S(=O)(=O)c1ccc2c(c1)n(C)c(=O)n2C,0%,-8%
COc1ccccc1[C@H]1C(c2ccccc2)=NN(c2ccccc2)[C@@H]1CO,-26%,?
CCOC(=O)c1c(-c2ccc(C)cc2)csc1NC(=O)C1CC=CCC1C(=O)O (configuration not stated),-6%,?
COC(=O)[C@@H]1C[C@H]1[C@@H](NC(C)=O)c1ccccc1,-12%,-1%
COC(=O)c1ccc(CNC(=O)c2ccc(COc3ccccc3)cc2)cc1,-2%,10µM*
CCOc1cc(/C=N/NC(N)=O)cc(Br)c1OCC(=O)Nc1cccc2ccccc12,-3%,6.3µM*
O=C(O)c1cc2ccc3ccccc3c2oc1=O,?,25µM*
Cc1cc2cc3c(C)cc(=O)oc3c(C)c2o1,2%,3%
CN(C(=O)CSc1nc(-c2ccccc2)no1)c1ccc(F)cc1,-3%,-10%
COc1cc(NC(=O)c2cc(Cl)ccc2Cl)ccc1-c1cc2ccccc2oc1=O,-15%,20µM*
CCCCNC(=O)Cn1ncc2c(C)n(Cc3cccc(Cl)c3)c(C)c2c1=O,-2%,10%
Cc1ccccc1NC(C)C(=O)N/N=C/c1ccccc1OCc1cccc(Br)c1 (configuration not stated),0%,32µM*
O=C(Nc1ccc2nc(SCC(=O)N3CCCC3)sc2c1)c1cccc(Br)c1,-7%,9%
CC(C)CC(C(=O)Nc1ccc2c(c1)OCCO2)N1C(=O)c2ccccc2C1=O (configuration not stated),-8%,-7%
COc1cc(C(=O)NCC(c2cccs2)S(=O)(=O)c2cccs2)cc(OC)c1OC (configuration not stated),0%,13%
O=C(COC(=O)CNC(=O)c1cccc([N+](=O)[O-])c1)Nc1nc2ccccc2s1,-26%,?
N#CCCCS(=O)(=O)c1ccccc1,2%,-5%
Cc1cccc(CCNC(=O)c2cc3c(s2)-c2c(C)cccc2OC3)c1,?,-27%
SMILES,Cruzain inh Det,Cruzain noTriton
Cc1noc(/C=C/c2cccs2)c1S(=O)(=O)N1CCC(C(=O)NCc2ccccc2Cl)CC1,-5%,13µM*
COc1cccc(NC(=O)Cn2cc(C(=O)C3CCCCC3)c3ccccc32)c1,-5%,-28%
Cc1ccccc1-c1cc(C(=O)Nc2nc3c(s2)CCCC3)c2ccccc2n1,-5%,?
O=C(Nc1nc(-c2cccc([N+](=O)[O-])c2)cs1)C(c1ccccc1)c1ccccc1,-3%,10µM*
Cc1ccc(CNC(=O)c2nnn(Cc3ccc(F)cc3)c2N)cc1,0%,12%
Nc1c(C(=O)Nc2nc3ccccc3s2)sc2nc(-c3cccs3)ccc12,-9%,7.9µM*
Cc1ccc(C(=O)NCC(=O)NCC(=O)OCc2ccc(Cl)cc2)cc1,-3%,1%
CC(C)Oc1ccc(C(=O)NCC(c2ccc(N(C)C)cc2)N2CCc3ccccc32)cc1 (configuration not stated),-4%,?
Cc1cc(C(=O)NCC(=O)OCC(=O)Nc2ccc(OC(F)F)cc2)ccc1[N+](=O)[O-],11µM*,10µM*
CCCN(C(=O)Cn1c(=O)oc2cc(Cl)ccc21)c1ccc(C(C)C)cc1,-2%,-1%
